Records with an inconclusive call do not appear. A number with no mark means an inactive call. Calls follow the shape of the dose curve; as a rule, active = well fitted cell-killing curve with a large enough effect in the repeat runs; inconclusive = weak or mixed curves, or effect the other way; inactive = no such curve, though single readings can be large or run the other way.
% is scaled to controls: 0 for no effect and ±100 for the full control effect.

A short description of this assay: qHTS assay to identify small molecule agonists of the RXR signaling pathway - cell viability counter screen (AID 1159529). Also: nearly all actives have a fitted effect of over 50% in size. Conditions: RXR-alpha-bla HEK293T viability, CellTiter-Glo, 16 h; series mostly up to 76.8 µM; activity change, negative = cytotoxicity: at the top concentration. The text has this:
National Center for Advancing Translational Sciences [NCATS]
NIH Chemical Genomics Center [NCGC]
U.S. Environmental Protection Agency [EPA]
National Institutes of Environmental Health Sciences [NIEHS]
National Toxicology Program [NTP]
U.S. Food and Drug Administration [FDA]
The Retinoid X receptor (RXR), a nuclear hormone receptor expressed in liver, spleen, placenta, epidermis, central nervous system. These receptors are able to form homo and heterodimers with other nuclear receptors and due to this heterodimerizing ability, RXR functions as master regulators producing diverse physiological effects. Three subtypes of RXR exist; alpha, beta and gamma. Retinoid X receptor alpha (RXR-alpha) has potential roles in metabolic signaling pathways, skin alopecia, dermal cysts, cardiac development, insulin sensitization etc. Therefore screening environmental chemicals on RXR-alpha signaling can be used for the studies focused on such therapeutic applications. For quantification of RXR-alpha ligands signaling, GeneBLAzer RXR alpha-UAS-bla HEK 293T (Life Technologies, Carlsbad, CA) cells containing a beta-lactamase reporter-gene under control of Retinoid X receptor-alpha response element were used to screen Tox21 10K library. The cytotoxicity of the Tox21 compound library against the RXR-alpha HEK 293T cell line was tested in parallel by measuring cell viability using CellTiter-Glo assay (Promega Corporation, Madison, WI) in the same wells.
Tox21 Assay Protocol Summary:
RXR-alpha HEK 293T cells were dispensed at 2,000 cells/6 uL of assay medium containing 2% charcoal-stripped FBS using a Multidrop Combi (ThermoFisher Scientific, Waltham, MA) dispenser. The assay was performed in black wall/clear-bottom 1536-well plates (Greiner Bio-One North America Inc. Monroe, NC). Tetraoctyl ammonium bromide was used as a positive control in the cytotoxicity screen. After the assay plates were incubated at 37 C and 5% CO2 for 5 hr, 23 nL of compounds dissolved in DMSO, positive control or DMSO only were transferred to the assay plate by a Pintool station (Kalypsys, San Diego, CA). The assay plates were incubated at 37 C and 5% CO2 for 16 hr. One uL of LiveBLAzer B/G FRET substrate (Life Technologies) was added using a Flying Reagent Dispenser (FRD) (Aurora Discovery, San Diego, CA) and the plates were incubated at room temperature for 2 hr. Fluorescence intensity (405 nm excitation, 460/530 nm emission) was measured using an Envision plate reader (PerkinElmer, Shelton, CT). For cytotoxicity, 4 uL/well of CellTiter-Glo reagent was added into the assay plates using an FRD. After 30 min incubation at room temperature, the luminescence intensity was measured using a ViewLux plate reader (PerkinElmer).
In general terms: qHTS replaces the single test concentration by a dilution series.
Regarding `CCOC(=O)CC(CC(=O)OCC)(OC(C)=O)C(=O)OCC`, the “activity change, negative = cytotoxicity” value is -0.848%. In the case of `CCOC(=O)C(C)(C)C` it was 2.74%; in that of `BrC/C=C/CBr`, -1.93% [at 15.8 µM].

`CC(C)=CC(C)(C)C`: the “activity change, negative = cytotoxicity” value was 5.93%. The result for `O=c1cc(O)c(Cl)c[nH]1` reads 5.78% [at 35.3 µM]. In the case of `CCC(C)(CCC(C)C)C(=O)[O-].CCC(C)(CCC(C)C)C(=O)[O-].[Zn+2]` (stereo not given) it was 1.17%. The result for `O=S(=O)(O)c1cc(O)ccc1O` reads -0.509%; that for `CC(=O)OC[C@H]1O[C@@H](OC(C)=O)[C@H](OC(C)=O)[C@@H]1OC(C)=O`, 5.64% [at 35.3 µM]; that for `Cc1nc2n(c(=O)c1CCN1CCC(C(=O)c3ccc(F)cc3)CC1)CCS2`, -11.5% [at 35.3 µM]. On to `NS(=O)(=O)c1ccc(Cl)c(S(N)(=O)=O)c1`, for which the “activity change, negative = cytotoxicity” value is 5.13% [at 35.3 µM]. With `NC(=O)NNC(N)=O`, the “activity change, negative = cytotoxicity” value was 8.01%. On to `CCN(Cc1cccc(S(=O)(=O)O)c1)c1ccccc1`, for which the “activity change, negative = cytotoxicity” value was 7.06%.

In the case of `c1ccccc1`, the “activity change, negative = cytotoxicity” value is -1.51%. The result for `C=C[Si](C)(C)O[Si](C)(C)C=C` reads 5.8%; that for `CCCCCCCCCCCCC1CO1` (stereo not given), -0.37%; that for `CC1(N)CCC(C(C)(C)N)CC1` (stereo not given), -18.2%. Consider `CC(C)SCc1ccco1`, for which the “activity change, negative = cytotoxicity” value is 9.88% [at 35.3 µM]. Regarding `CC(C)COC(=O)CC(C(=O)OCC(C)C)S(=O)(=O)O` (stereo not given), the “activity change, negative = cytotoxicity” value was -7.97%.

For `CC(C)COC(=O)COc1ccc(Cl)cc1Cl`, the “activity change, negative = cytotoxicity” value is -0.024%. On to `O=C(/C=C/c1ccccc1)NCCO`, for which the “activity change, negative = cytotoxicity” value was -11.1% [at 35.3 µM]. Consider `CCCCOC(=O)C(=O)OCCCC`, for which the “activity change, negative = cytotoxicity” value is 18%. For `C=CCOCC(CO)(COCC=C)COCC=C`, the “activity change, negative = cytotoxicity” value was 2.89% [at 35.3 µM]. Consider `CCC(CO)CO`, for which the “activity change, negative = cytotoxicity” value is 1.68%.

Consider `CCN(CCC#N)c1ccccc1`, for which the “activity change, negative = cytotoxicity” value was 7.58%. Regarding `Cc1ccc(C(=O)C(=O)O)cc1C`, the “activity change, negative = cytotoxicity” value is -3.38% [at 35.3 µM].

`CCCCC(=O)N(C)C`: the “activity change, negative = cytotoxicity” value was 12.2%. The result for `Cc1oc(=O)oc1CN1CCN(c2cc3c(cc2F)c(=O)c(C(=O)O)c2n3C(C)S2)CC1` (stereo not given) reads 2.95% [at 35.3 µM].

Take `O=CN1CCOCC1`: the “activity change, negative = cytotoxicity” value was 9.56%. Take `CC(=O)OCC(=O)[C@@]1(O)[C@H](OC(C)=O)C[C@H]2[C@@H]3CCC4=CC(=O)C=C[C@]4(C)[C@@]3(F)[C@@H](O)C[C@@]21C`: the “activity change, negative = cytotoxicity” value was 7.19% [at 35.3 µM]. The result for `CCCCCCCCCCC` reads -3.36%; that for `O=C(O)c1ccccc1C(=O)Nc1ccc(S(=O)(=O)Nc2nccs2)cc1`, 1.51% [at 35.3 µM]. Take `Cc1cccc(NC(=S)N(C)C)c1`: the “activity change, negative = cytotoxicity” value was 5.38%.

Consider `O=P(O)(O)OCC(O)CO` (stereo not given), for which the “activity change, negative = cytotoxicity” value was 3.62% [at 35.3 µM]. In the case of `O=S(=O)(O)SSS(=O)(=O)O` it was 1.15%.

Take `C=CCOc1c(Br)cc(C(C)(C)c2cc(Br)c(OCC=C)c(Br)c2)cc1Br`: the “activity change, negative = cytotoxicity” value was 0.349% [at 35.3 µM]. Turning to `O=C(O)Cc1cccc(-c2cc(CCCCCCc3ccc(O[C@H]4O[C@H](CO)[C@@H](O)[C@H](O)[C@@H]4O)c(-c4cccc(CC(=O)O)c4)c3)ccc2O[C@H]2O[C@H](CO)[C@@H](O)[C@H](O)[C@@H]2O)c1`, the activity change, negative = cytotoxicity was 12.1% [at 0.29 µM]. The result for `CC(=O)N(CC(O)CO)c1c(I)c(C(=O)NCC(O)CO)c(I)c(C(=O)NCC(O)CO)c1I` (stereo not given) reads 0.944% [at 35.3 µM]. In the case of `CC(C)CCC(=O)CCC(C)C` it was 11.4%; in that of `Cc1c(C(C)C)c(=O)n(-c2ccccc2)n1C`, 2.31% [at 35.3 µM]. Regarding `NS(=O)(=O)c1ccccc1OC(F)(F)F`, the “activity change, negative = cytotoxicity” value is 11.9%.

For the origin of these results see PubChem BioAssay (Tox21).
